Experimental data published in PubChem BioAssay (Tox21).
Results filed as inconclusive are left out. The source made the active and inactive calls. Unless noted, the call rests on the fitted dose curve; in most records, active means well fitted curve in the direction sought with a large enough effect in the repeat runs; inconclusive means weak or mixed curves; inactive means no such curve, though single readings can be large; an effect the other way counts as inactive or inconclusive.

Columns and labels:
[1] = qHTS assay to identify small molecule agonists of the TGF-beta/Smad signaling pathway - cell viability counter screen (AID 1346829); further: top concentration of the series differs between compounds; nearly all actives have a fitted effect of over 45% in size
Procedure, shortened: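 HEK 293T SBE-bla line, 5 hr compound exposure at 37 C, multiplexed CellTiter-Glo viability read by luminescence.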

[2] = qHTS assay to identify small molecule agonists of the TGF-beta/Smad signaling pathway (AID 1346859; active means well fitted activation curve with a large enough effect in the signal ratio in the repeat runs, not every such curve was filed as active; the % refers to the signal ratio; further: series mostly up to about 77 µM)
Procedure, shortened: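 Stable Smad binding element-beta-lactamase HEK 293T cells; 5 hr compound exposure at 37 C under 5% CO2; 2 hr room-temperature substrate step; fluorescence excited at 405 nm, collected at 460 nm and 530 nm.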

[3] = target: Thyrotropin-releasing hormone receptor (Homo sapiens) (UniProt P34981); assay: qHTS assay to identify small molecule antagonists of the thyrotropin-releasing hormone receptor (TRHR) signaling pathway (AID 1346877; active means well fitted inhibition curve with a large enough effect in the repeat runs, not every such curve was filed as active; further: series mostly up to about 51 µM)
Thyrotropin-releasing hormone receptor (Homo sapiens), sequence (P34981 whole entry, looked up): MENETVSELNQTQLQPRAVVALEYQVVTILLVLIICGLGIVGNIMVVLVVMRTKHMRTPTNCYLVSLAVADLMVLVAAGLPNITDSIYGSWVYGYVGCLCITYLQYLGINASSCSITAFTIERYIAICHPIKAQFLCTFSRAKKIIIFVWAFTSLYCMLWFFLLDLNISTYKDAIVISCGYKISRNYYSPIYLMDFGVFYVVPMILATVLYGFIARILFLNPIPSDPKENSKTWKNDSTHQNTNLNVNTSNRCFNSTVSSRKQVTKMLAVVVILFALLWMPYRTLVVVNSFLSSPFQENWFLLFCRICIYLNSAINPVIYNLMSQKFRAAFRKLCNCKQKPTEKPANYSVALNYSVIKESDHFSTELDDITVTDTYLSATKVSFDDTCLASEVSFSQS
Procedure, shortened: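 Kinetic fluorescence (3 min, 1 s resolution) following stimulation with TRH at 1 nM final; HEK293 cells bearing human TRHR; 5 min compound preincubation at RT; concentration-response over 15 points, triplicates.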

[4] = target: Thyrotropin-releasing hormone receptor (Homo sapiens) (UniProt P34981); assay: qHTS assay to identify small molecule agonists of the thyrotropin-releasing hormone receptor (TRHR) signaling pathway (AID 1346891; calls by dose curve;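 further: HEK293 cells expressing TRHR with calcium dye readout; series mostly up to about 58 µM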)
Procedure, shortened: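 In 1536-format, 1500 TRHR-Hek293 cells per well grew 18 h, took up calcium dye for 2 h at 37 °C, received compound, and were read kinetically; 15-point titrations, triplicates.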

[5] = Caspase-3/7 induction in HepG2 cells by small molecules, qHTS assay (AID 1346978); further: nearly all actives have a fitted effect of over 15% in size
Procedure, shortened: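 Wild-type HepG2 cells, 2,000/well, settled 5 hr at 37 C and 5% CO2, then compound-treated for 17 hr; caspase-3/7 activity read by luminescent Caspase-Glo 3/7 after 30 min at room temperature.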

[6] = Caspase-3/7 induction in CHO-K1 cells by small molecules, qHTS cell viability counter screen (AID 1346979); further: nearly all actives have a fitted effect of over 35% in size
Procedure, shortened: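 To flag cytotoxic compounds, treated CHO-K1 wild-type cells were given CellTiter-Fluor at 16hr and read fluorescently after 1hr at 37C; the caspase-3/7 luminescence was measured in these same wells.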

[7] = Caspase-3/7 induction in CHO-K1 cells by small molecules, qHTS assay (AID 1346980); further: nearly all actives have a fitted effect of over 15% in size
Procedure, shortened: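 Wild-type CHO-K1 cells exposed to compounds for 17hr at 37 C, 5% CO2. Caspase-3/7 activity then measured by Caspase-Glo 3/7 luminescence after 30min at room temperature.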

[8] = Caspase-3/7 induction in HepG2 cells by small molecules, qHTS cell viability counter screen (AID 1346981); further: series mostly up to about 92 µM; nearly all actives have a fitted effect of over 30% in size
Procedure, shortened: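 In this quantitative HTS counter screen, compounds delivered in DMSO were left on unmodified HepG2 cells for 16 hr at 37 C. Viability was then determined fluorometrically with CellTiter-Fluor, in parallel with caspase-3/7 induction in the same wells.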

[9] = target: Nuclear receptor subfamily 1 group I member 2 (Homo sapiens) (UniProt O75469); assay: Human pregnane X receptor (PXR) small molecule agonists, qHTS assay (AID 1346982); further: nearly all actives have a fitted effect of over 35% in size
Nuclear receptor subfamily 1 group I member 2 (Homo sapiens), sequence (O75469 whole entry, looked up): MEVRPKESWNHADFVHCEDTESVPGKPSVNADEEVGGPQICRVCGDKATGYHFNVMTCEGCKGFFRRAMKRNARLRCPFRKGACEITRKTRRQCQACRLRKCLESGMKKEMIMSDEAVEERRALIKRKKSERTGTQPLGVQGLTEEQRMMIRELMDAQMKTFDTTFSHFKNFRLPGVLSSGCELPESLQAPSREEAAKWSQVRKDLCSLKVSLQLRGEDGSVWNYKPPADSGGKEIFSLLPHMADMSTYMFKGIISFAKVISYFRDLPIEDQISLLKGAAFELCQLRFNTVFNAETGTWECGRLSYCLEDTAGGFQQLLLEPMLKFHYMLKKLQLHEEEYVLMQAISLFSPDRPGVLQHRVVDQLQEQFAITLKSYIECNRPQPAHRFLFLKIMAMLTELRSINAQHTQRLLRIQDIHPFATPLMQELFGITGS
Procedure, shortened: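 Reporter HepG2 cells expressing PXR-Luc are cultured in charcoal-stripped FBS (5%), treated with compounds for 24 hr at 37 C, and assayed by ONE-Glo luminescence after 30 min at room temperature.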

[10] = target: Cytochrome P450 2D6 (Homo sapiens) (UniProt P10635); assay: Cytochrome P450 Family 2 Subfamily D Member 6 (CYP2D6) small molecule antagonists: luciferase reporter qHTS assay (AID 1671196); further: nearly all actives have a fitted effect of over 50% in size; further: potency means the concentration at half of the fitted maximal effect; on activity change, negative = inhibition: series mostly up to about 120 µM
Cytochrome P450 2D6 (Homo sapiens), sequence (P10635 whole entry, looked up): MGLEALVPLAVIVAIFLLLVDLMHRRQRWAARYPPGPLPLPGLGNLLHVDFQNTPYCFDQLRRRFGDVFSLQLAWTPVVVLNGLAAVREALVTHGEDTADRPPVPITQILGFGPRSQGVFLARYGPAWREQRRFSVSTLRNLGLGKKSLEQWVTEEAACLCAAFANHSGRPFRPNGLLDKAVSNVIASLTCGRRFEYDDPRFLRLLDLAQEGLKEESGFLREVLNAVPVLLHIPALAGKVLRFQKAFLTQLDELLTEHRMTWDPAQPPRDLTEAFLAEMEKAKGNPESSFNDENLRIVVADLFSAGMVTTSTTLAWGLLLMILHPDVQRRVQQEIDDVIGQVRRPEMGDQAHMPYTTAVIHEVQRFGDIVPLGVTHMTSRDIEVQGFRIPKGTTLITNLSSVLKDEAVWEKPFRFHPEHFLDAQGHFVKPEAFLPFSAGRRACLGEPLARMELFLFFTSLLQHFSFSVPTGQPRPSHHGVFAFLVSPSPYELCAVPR
Procedure, shortened: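 Test chemicals meet CYP2D6 plus proluciferin substrate (10 min, RT); NADPH regenerating solution then drives turnover for 1 h. Detection reagent halts the reaction; luminescence measured after 20 min.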

[11] = target: Cytochrome P450 2C19 (Homo sapiens) (UniProt P33261); assay: Cytochrome P450 Family 2 Subfamily C Member 19 (CYP2C19) small molecule antagonists: luciferase reporter qHTS assay (AID 1671197); further: nearly all actives have a fitted effect of over 65% in size; further: potency means the concentration at half of the fitted maximal effect; on activity change, negative = inhibition: series mostly up to about 120 µM
Cytochrome P450 2C19 (Homo sapiens), sequence (P33261 whole entry, looked up): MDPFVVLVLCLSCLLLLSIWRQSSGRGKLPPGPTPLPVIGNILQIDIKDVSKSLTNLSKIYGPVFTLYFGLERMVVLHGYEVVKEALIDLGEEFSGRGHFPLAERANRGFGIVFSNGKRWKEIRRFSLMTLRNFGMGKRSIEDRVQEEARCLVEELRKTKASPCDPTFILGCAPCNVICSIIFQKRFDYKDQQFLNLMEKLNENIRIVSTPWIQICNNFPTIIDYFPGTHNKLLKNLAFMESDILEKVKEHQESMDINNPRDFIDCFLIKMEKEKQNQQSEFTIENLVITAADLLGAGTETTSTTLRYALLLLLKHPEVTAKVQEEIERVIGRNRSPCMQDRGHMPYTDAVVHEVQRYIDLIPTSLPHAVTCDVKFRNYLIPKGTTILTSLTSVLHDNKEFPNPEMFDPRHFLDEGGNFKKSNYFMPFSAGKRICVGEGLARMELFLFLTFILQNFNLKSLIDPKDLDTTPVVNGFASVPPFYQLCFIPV
Procedure, shortened: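 First, compounds are pinned into enzyme-substrate mix and held 10 min at room temperature. Second, NADPH regeneration solution is added and plates incubate 1 h at 37C. Third, detection reagent is added and luminescence read after 20 min.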

[12] = target: Cytochrome P450 2C9 (Homo sapiens) (UniProt P11712); assay: Cytochrome P450 Family 2 Subfamily C Member 9 (CYP2C9) small molecule antagonists: luciferase reporter qHTS assay (AID 1671198); further: nearly all actives have a fitted effect of over 50% in size; further: potency means the concentration at half of the fitted maximal effect; on activity change, negative = inhibition: series mostly up to about 120 µM
Cytochrome P450 2C9 (Homo sapiens), sequence (P11712 whole entry, looked up): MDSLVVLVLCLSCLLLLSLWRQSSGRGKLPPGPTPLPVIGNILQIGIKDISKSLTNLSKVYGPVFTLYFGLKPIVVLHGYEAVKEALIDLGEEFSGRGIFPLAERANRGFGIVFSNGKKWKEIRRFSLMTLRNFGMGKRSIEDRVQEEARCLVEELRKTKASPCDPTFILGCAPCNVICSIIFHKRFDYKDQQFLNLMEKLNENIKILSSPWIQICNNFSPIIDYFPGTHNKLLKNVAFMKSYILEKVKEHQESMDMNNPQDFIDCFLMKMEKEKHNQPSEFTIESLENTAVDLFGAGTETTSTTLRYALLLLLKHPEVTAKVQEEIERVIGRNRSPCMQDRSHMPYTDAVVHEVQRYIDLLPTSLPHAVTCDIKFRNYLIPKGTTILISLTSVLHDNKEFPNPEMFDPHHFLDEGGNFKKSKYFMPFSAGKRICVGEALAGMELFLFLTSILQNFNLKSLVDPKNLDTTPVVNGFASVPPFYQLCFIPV
Procedure, shortened: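 P450-Glo proluciferin substrate with CYP2C9 enzyme; 10 min RT preincubation, then NADPH regeneration 1 h at 37C; luciferin detection reagent 20 min RT, luminescence in relative luminescence units.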

[13] = target: Voltage-gated inwardly rectifying potassium channel KCNH2 (Homo sapiens) (UniProt Q12809); assay: Human Ether-a-go-go-Related Gene (hERG) channel small molecule antagonists: fluorescence cell-based qHTS assay (AID 1671200);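 further: hERG-expressing U2OS cells given a thallium stimulus after FluxOR II dye loading; series mostly up to about 77 µM; nearly all actives have a fitted effect of over 50% in size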
Voltage-gated inwardly rectifying potassium channel KCNH2 (Homo sapiens), sequence (Q12809 whole entry, looked up): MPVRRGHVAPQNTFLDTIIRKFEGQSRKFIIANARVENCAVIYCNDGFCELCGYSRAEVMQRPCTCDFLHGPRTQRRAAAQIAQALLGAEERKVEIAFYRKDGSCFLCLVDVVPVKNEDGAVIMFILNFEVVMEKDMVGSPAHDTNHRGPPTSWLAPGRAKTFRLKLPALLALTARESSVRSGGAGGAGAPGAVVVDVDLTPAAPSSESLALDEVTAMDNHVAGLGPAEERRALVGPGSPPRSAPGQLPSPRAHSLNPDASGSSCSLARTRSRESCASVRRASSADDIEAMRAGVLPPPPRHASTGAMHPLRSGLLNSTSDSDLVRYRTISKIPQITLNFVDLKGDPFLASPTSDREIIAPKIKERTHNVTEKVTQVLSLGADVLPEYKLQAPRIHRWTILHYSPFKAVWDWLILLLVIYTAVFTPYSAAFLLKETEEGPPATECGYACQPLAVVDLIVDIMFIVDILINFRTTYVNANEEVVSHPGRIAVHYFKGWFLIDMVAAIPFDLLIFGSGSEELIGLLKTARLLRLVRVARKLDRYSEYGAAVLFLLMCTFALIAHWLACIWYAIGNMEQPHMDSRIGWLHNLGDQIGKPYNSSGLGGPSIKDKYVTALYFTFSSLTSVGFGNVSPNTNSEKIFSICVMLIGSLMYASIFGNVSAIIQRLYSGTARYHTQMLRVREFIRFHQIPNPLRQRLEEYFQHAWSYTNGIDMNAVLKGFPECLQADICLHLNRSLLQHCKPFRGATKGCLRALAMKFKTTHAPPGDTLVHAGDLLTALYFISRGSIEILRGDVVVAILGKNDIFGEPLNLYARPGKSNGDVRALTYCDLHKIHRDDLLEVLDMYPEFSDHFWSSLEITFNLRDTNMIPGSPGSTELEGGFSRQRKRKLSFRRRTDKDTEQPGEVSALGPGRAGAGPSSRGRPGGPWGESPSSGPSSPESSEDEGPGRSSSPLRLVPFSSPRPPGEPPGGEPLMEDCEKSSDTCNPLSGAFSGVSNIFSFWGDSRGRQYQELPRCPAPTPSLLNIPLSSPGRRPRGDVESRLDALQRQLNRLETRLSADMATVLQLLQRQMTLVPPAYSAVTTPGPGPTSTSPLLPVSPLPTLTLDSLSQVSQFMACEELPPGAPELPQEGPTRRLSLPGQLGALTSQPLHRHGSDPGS
Procedure, shortened: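 Measured: Tl+ flux via fluorescence (480/540 nm) in hERG-expressing U2OS cells after 1 h dye loading at room temperature.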

[14] = target: Cytochrome P450 1A2 (Homo sapiens) (UniProt P05177); assay: Cytochrome P450 Family 1 Subfamily A Member 2 (CYP1A2) small molecule antagonists: luciferase reporter qHTS assay (AID 1671199); further: nearly all actives have a fitted effect of over 50% in size; further: potency means the concentration at half of the fitted maximal effect; on activity change, negative = inhibition: series mostly up to about 120 µM
Cytochrome P450 1A2 (Homo sapiens), sequence (P05177 whole entry, looked up): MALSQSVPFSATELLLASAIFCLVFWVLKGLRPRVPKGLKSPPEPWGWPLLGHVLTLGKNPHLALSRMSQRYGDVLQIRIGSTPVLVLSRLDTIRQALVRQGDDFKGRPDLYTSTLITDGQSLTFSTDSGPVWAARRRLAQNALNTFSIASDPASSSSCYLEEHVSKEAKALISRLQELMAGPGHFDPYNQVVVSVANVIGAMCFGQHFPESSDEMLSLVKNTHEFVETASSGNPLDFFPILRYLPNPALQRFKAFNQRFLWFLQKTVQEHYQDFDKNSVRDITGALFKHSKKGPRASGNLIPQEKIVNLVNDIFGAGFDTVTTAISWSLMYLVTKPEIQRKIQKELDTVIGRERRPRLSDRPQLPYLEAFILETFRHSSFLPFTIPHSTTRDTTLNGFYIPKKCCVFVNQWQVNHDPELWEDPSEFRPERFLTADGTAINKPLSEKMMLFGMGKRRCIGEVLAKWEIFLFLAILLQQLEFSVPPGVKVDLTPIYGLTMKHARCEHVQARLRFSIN
Procedure, shortened: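 Steps: enzyme-substrate mix dispensed; test compounds and furafylline control pinned in; 10 min room temperature; NADPH regeneration solution added, 1 h; reaction stopped with luciferin detection reagent; luminescence read after 20 min.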

[15] = target: Cytochrome P450 3A4 (Homo sapiens) (UniProt P08684); assay: Cytochrome P450 Family 3 Subfamily A Member 4 (CYP3A4) small molecule antagonists: luciferase reporter qHTS assay (AID 1671201)
Cytochrome P450 3A4 (Homo sapiens), sequence (P08684 whole entry, looked up): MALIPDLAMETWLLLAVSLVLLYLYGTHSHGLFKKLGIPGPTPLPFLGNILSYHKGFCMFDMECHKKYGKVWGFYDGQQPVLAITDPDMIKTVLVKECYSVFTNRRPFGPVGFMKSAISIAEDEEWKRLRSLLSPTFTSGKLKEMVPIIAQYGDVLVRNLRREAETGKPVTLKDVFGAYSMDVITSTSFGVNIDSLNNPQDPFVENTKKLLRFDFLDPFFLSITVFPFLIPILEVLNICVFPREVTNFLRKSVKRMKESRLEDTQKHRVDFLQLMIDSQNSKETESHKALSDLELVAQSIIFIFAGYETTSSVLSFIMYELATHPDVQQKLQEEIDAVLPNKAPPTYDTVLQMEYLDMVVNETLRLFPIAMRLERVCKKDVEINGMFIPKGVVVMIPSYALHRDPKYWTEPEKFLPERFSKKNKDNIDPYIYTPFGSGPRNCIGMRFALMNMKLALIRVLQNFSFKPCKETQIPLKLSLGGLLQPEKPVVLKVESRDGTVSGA
Procedure, shortened: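 Setup: enzyme-substrate mix, compound pin transfer, 10 min RT. Reaction: NADPH regeneration solution, 1 h RT. Readout: detection reagent stops turnover, luminescence measured after 20 min, expressed in relative luminescence units.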

[16] = Human pregnane X receptor (PXR) small molecule agonists, qHTS cell viability counter screen (AID 1346977); further: nearly all actives have a fitted effect of over 50% in size
Procedure, shortened: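 Readout is CellTiter-Fluor fluorescence from PXR-Luc HepG2 cells. Plated cells rested 5hr, then were treated with compounds for 24hr at 37C and 5% CO2, with reagent present during the last hour.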

[17] = target: Nuclear receptor subfamily 1 group I member 2 (Rattus norvegicus) (UniProt Q9R1A7); assay: Rat pregnane X receptor (rPXR) activation by small molecules, qHTS assay (AID 1346983); conditions: rPXR luciferase reporter cells, One-Glo luminescence, 24 h; max activation: active compounds read high; further: nearly all actives have a fitted effect of over 20% in size
Nuclear receptor subfamily 1 group I member 2 (Rattus norvegicus), sequence (Q9R1A7 whole entry, looked up): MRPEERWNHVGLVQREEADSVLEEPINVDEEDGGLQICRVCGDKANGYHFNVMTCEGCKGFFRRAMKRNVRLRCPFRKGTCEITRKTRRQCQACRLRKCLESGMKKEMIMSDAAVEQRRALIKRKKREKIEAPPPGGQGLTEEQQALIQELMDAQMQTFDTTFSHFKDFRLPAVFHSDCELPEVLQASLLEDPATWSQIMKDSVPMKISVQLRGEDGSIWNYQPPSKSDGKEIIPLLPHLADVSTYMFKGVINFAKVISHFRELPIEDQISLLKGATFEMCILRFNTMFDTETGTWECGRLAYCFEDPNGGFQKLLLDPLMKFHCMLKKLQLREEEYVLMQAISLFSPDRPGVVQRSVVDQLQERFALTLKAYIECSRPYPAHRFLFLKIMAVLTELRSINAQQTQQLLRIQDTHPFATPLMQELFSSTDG
Procedure, shortened: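 Cell-based rPXR activation assay: rPXR cells, 2,000 per well, rested 5hr at 37 C, then exposed to compounds in DMSO for 24 hr at 37 C. Luciferase activity read by One-Glo luminescence after 30 min at room temperature.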

[18] = target: Nuclear receptor subfamily 1 group I member 2 (Homo sapiens) (UniProt O75469); assay: CYP3A4 induction through human pregnane X receptor (PXR) by small molecules, qHTS assay (AID 1346984); further: nearly all actives have a fitted effect of over 40% in size
Procedure, shortened: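 Induction measured in HepG2-based DPX-2 cells co-expressing human PXR and a CYP3A4 promoter-driven luciferase. After a 24-hour compound exposure, cells received CYP3A4 luciferin substrate at 3uM final for 3 hours, and light output was then recorded.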

[19] = target: Nuclear receptor subfamily 1 group I member 2 (Homo sapiens) (UniProt O75469); assay: Human pregnane X receptor (PXR) activation by small molecules, qHTS assay (AID 1346985); further: nearly all actives have a fitted effect of over 40% in size
Procedure, shortened: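 DPX-2 cells (HepG2 co-transfected with a PXR response element and a CYP3A4-promoter luciferase construct) were seeded at 2,000 per well, rested 5 hr at 37C, then exposed to DMSO-dissolved compounds for 24 hr. Activation was read as luciferase luminescence.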
On the % scale 0 is the no-effect control and ±100 the full control effect.

BrCCOc1ccccc1
active: Potency [10] 56.6 µM | Potency [11] 89.6 µM
inactive: outcome [1] | outcome [2] | outcome [3] | Potency [4] | outcome [5] | Potency [6] | outcome [7] | outcome [8] | Potency [9] | Potency [12] | Potency [13]

CCCc1ncc(C(=O)O)s1
inactive: outcome [1] | outcome [2] | outcome [3] | Potency [4] | outcome [5] | Potency [6] | outcome [7] | outcome [8] | Potency [9] | Potency [10] | Potency [11] | Potency [12] | Potency [14] | Potency [13] | Potency [15]

CC12CCCC=C1C(=O)OC2=O (stereo not drawn)
inactive: outcome [1] | outcome [2] | outcome [3] | Potency [4] | outcome [16] | Potency [6] | outcome [7] | Potency [9] | Potency [10] | Potency [11] | Potency [13]

CN(C)CCc1c[nH]c2ccc(C[C@H]3COC(=O)N3)cc12
inactive: outcome [1] | outcome [2] | outcome [3] | Potency [4] | outcome [5] | Potency [6] | outcome [7] | outcome [8] | Potency [9] | max activation [17] -1.7% | outcome [18] | outcome [19] | Potency [11] | Potency [12] | Potency [13] | Potency [15]

NC[C@H]1O[C@H](O[C@H]2[C@H](O)[C@@H](O[C@H]3O[C@H](CO)[C@@H](O)[C@H](N)[C@H]3O)[C@H](N)C[C@@H]2N)[C@H](N)[C@@H](O)[C@@H]1O
inactive: activity change, negative = cytotoxicity [1] -5.22% [at 15.8 µM] | activation [2] 3.2% [at 15.8 µM] | activity, negative = inhibition [3] -3.11% [at 10.5 µM] | activity change, negative = cytotoxicity [16] 11% [at 19 µM] | caspase activation [5] -1.91% [at 19 µM] | activity change, negative = cytotoxicity [6] 1.7% [at 19 µM] | caspase-3/7 activation [7] -0.57% [at 19 µM] | activity change, negative = cytotoxicity [8] 0.336% [at 19 µM] | activation [9] -6.93% [at 19 µM] | activity change, negative = inhibition [10] 0.727% [at 23.6 µM] | activity change, negative = inhibition [11] 39.5% [at 23.6 µM] | activity change, negative = inhibition [12] 16.5% [at 23.6 µM] | activity change, negative = inhibition [13] 1.37% [at 15.8 µM] | activity change, negative = inhibition [15] 6.04% [at 23.6 µM]

Nc1cc(S(=O)(=O)O)ccc1O
inactive: outcome [1] | outcome [2] | outcome [3] | Potency [4] | outcome [5] | Potency [6] | outcome [7] | Potency [9] | Potency [12] | Potency [13]

Cc1ccc(S(=O)(=O)NC(=O)NN2CC3CCCC3C2)cc1 (stereo not drawn)
inactive: outcome [1] | outcome [2] | outcome [3] | outcome [16] | outcome [5] | Potency [6] | outcome [7] | outcome [8] | Potency [9] | max activation [17] 1.11% | outcome [18] | outcome [19] | Potency [10] | Potency [11] | Potency [12] | Potency [13] | Potency [15]

CCCCCC(CC)OC(=O)CCCOc1ccc(Cl)cc1Cl (stereo not drawn)
inactive: outcome [1] | outcome [2] | outcome [3] | Potency [4] | outcome [5] | Potency [6] | outcome [7] | Potency [9] | Potency [10] | Potency [13] | Potency [15]
active: Potency [11] 35.5 µM | Potency [12] 28.2 µM

CCCc1ccc(O)c(OC)c1
active: Potency [14] 31.7 µM
inactive: outcome [1] | outcome [2] | outcome [3] | Potency [4] | Potency [6] | outcome [7] | outcome [8] | Potency [9] | Potency [10] | Potency [11] | Potency [12] | Potency [13] | Potency [15]

C=CCN(CC=C)CC=C
inactive: outcome [1] | outcome [2] | outcome [3] | Potency [4] | outcome [5] | Potency [6] | outcome [8] | Potency [9] | Potency [10] | Potency [11] | Potency [14] | Potency [13] | Potency [15]

COC(=O)C(c1ccccc1Cl)N1CCc2sccc2C1 (stereo not drawn)
inactive: outcome [1] | outcome [2] | outcome [3] | Potency [4] | outcome [5] | Potency [6] | outcome [7] | outcome [8] | Potency [13]
active: Potency [10] 17.4 µM | Potency [11] 0.871 µM | Potency [12] 17.4 µM | Potency [14] 15.5 µM

O=C1c2ccccc2C(=O)N1CO
inactive: outcome [1] | outcome [2] | outcome [3] | outcome [16] | outcome [5] | Potency [6] | outcome [7] | outcome [8] | Potency [9] | Potency [10] | Potency [11] | Potency [12] | Potency [13] | Potency [15]

OCCC(F)(F)C(F)(F)C(F)(F)C(F)(F)C(F)(F)C(F)(F)F
inactive: outcome [1] | outcome [2] | outcome [3] | outcome [16] | outcome [5] | Potency [6] | outcome [7] | outcome [8] | Potency [9] | Potency [11] | Potency [12] | Potency [13] | Potency [15]
active: Potency [14] 31.7 µM

COc1ccc(Cl)cc1C
inactive: outcome [1] | outcome [2] | outcome [3] | Potency [4] | outcome [16] | Potency [6] | outcome [7] | Potency [9] | Potency [13] | Potency [15]
active: Potency [12] 84.7 µM
